Shown are actives, neighbours in structure and some others; about 4% of the full set was active somewhere.
BoNT F protease – inhibitors of Botulinum neurotoxin F light chain protease | actives 0.22% (n = 360,000) | AID 588497 | inhibition, % at 10 µM | Multiplex microsphere protease cleavage assay, flow cytometry; in the data active means inhibition above about 35%, passing the limit was not always enough; inconclusive means no clear call, values can overlap the other calls
VHR inh abs – blocks human VHR1 dual specificity phosphatase | actives 0.52% (n = 290,000) | inhibition, % at 13.3 µM | P51452 | recombinant VHR phosphatase, pNPP absorbance; in the data active means inhibition above about 50%
Target sequence (P51452 whole entry, looked up): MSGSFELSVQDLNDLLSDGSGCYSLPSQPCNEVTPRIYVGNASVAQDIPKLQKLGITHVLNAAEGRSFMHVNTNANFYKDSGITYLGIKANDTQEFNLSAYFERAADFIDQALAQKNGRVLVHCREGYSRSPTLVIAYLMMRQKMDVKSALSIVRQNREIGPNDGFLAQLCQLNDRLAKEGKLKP
Bead autofluor – compound fluorescence in toxin protease inhibitor counterscreen; AID 624483; actives 3.1% (n = 360,000); compound autofluorescence counterscreen, microsphere flow cytometry; stronger effect = higher value; fluorescence intensity (test concentration not listed); in the data active means fluorescence intensity above about 16000; inconclusive means no clear call, values can overlap the other calls
Anthrax LF inh2 – inhibitors of Bacillus anthracis lethal factor protease; P15917; inhibition, % at 10 µM; actives 0.12% (n = 360,000); multiplex microsphere protease cleavage assay, LF
BoNT-A LC inh2 – blocks Botulinum neurotoxin A light chain protease; multiplex microsphere protease substrate cleavage, flow cytometry; actives 0.17% (n = 360,000); inhibition, % at 10 µM
MazF activator – activators of E. coli MazEF toxin-antitoxin RNase. P0AE70. FAM/BHQ RNA-DNA oligo cleavage fluorescence, 5 h. activation, % at 20 µM. actives 0.32% (n = 350,000). AID 504720; in the data active means activation above about 50%
Target sequence (P0AE70 whole entry, looked up): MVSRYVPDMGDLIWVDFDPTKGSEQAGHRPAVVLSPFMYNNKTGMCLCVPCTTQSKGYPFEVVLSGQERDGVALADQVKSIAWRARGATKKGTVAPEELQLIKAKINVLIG
Numbers stand for hits; i = inactive; ? = inconclusive; nt = no result shown. Unless noted, no stated cut-off is given here; in the data, active means inhibition above about 30%; inconclusive means no clear call, values can overlap the other calls; inactive means below that.

SMILES	BoNT F protease	VHR inh abs	Bead autofluor	Anthrax LF inh2	BoNT-A LC inh2	MazF activator
Cc1nnc(NC(=O)c2ccccc2F)s1	i	i	i	i	i	i
CC(C)C(=O)Nc1c(C(=O)N2CCN(c3ncccn3)CC2)oc2ccccc12	i	52.7	i	i	i	i
O=C1N(CN2C(=O)C3(OCCO3)c3ccccc32)c2ccccc2C12OCCO2	i	i	i	i	i	i
Cc1ccc(OC(=O)CCC(=O)OCCCC(F)(F)C(F)(F)F)cc1	i	i	24380	i	i	i
COc1cnc(-c2ccccn2)nc1Oc1ccc(Cl)c2ccccc12	i	i	17538	i	i	i
COc1cccc(C(O)c2nc(-c3cccc(C(C)C)c3)cs2)c1 (stereo not given)	i	nt	i	i	i	nt
Cc1ccc(/C=C2/SC(=S)N(C3CCCCC3)C2=O)o1	i	i	i	i	38.6	i
CCOC(=O)N1CCN(Cc2ccccc2Cl)CC1	i	i	22232	i	i	i
CCOC(=O)N1C2CCC(C2)N1C(=O)OCC	i	nt	i	i	i	i
CC(=O)C(N=Nc1ccccc1)(Sc1nnc(-c2ccccc2)n1-c1ccccc1)C(=O)Nc1ccccc1 (stereo not given)	i	i	19172	i	i	i
O=C1CSC(=S)N1/N=C/c1c(F)cccc1F	i	i	i	i	i	i
CCOC(=O)N1C2C=CC(C2)N1C(=O)OCC	i	nt	i	i	i	156.7
CCOC(=O)C1NC(=O)CC1c1ccccc1 (stereo not given)	i	i	i	i	i	i
O=C(CSc1nnc(Cc2ccccc2)o1)NCc1ccc2c(c1)OCO2	i	i	i	i	i	i
Cc1cc2oc(=O)cc(CNc3ccccc3F)c2cc1O	?	i	i	i	i	i
C=CCN1C(=O)/C(=C\c2ccc(C)cc2)N=C1SCC(=O)NCCC	i	i	i	i	i	i
COc1cc(/C=N/NC(=O)COc2ccccc2C)ccc1OC(=O)c1cccs1	i	i	22564	i	?	i
COc1ccc(-c2cc(C(=O)N3CCCCC3)no2)cc1OC	i	i	23544	i	i	i
O=C(Nc1nccs1)c1c(O)c2cccc3c2n(c1=O)CCC3	nt	56	nt	nt	nt	nt
N#Cc1c(N)n[nH]c1-c1cc2c([nH]1)CCCC2	?	i	?	?	?	i
COc1ccccc1N1CCN(C(=O)CSc2ncccc2-c2nc3ccccc3[nH]2)CC1	i	i	21668	i	i	i
Cc1ccc2[nH]c3c(c2c1)CN(C(=O)CN1CC(C)OC(C)C1)CC3 (stereo not given)	?	i	17955	i	i	i
CCc1ccc(NC(=O)C/C(C)=N/NC(=O)COc2ccc(C)cc2Br)cc1	i	i	i	i	i	i
COc1ccc([C@@H]2[C@H]3C(=O)N(c4cccc(C(F)(F)F)c4)C(=O)[C@H]3ON2C)cc1	i	i	21509	i	i	i
O=C(c1coc2ccccc2c1=O)N1CCN(c2cccc(C(F)(F)F)c2)CC1	i	i	i	i	i	i
SMILES	BoNT F protease	VHR inh abs	Bead autofluor	Anthrax LF inh2	BoNT-A LC inh2	MazF activator
O=C(Cn1cc(C(F)(F)F)ccc1=O)N/N=C/c1ccccc1	i	i	i	i	i	i
Cc1ccc(-c2noc(CN(C(=O)c3cccs3)C(C)C)n2)cc1	i	i	i	i	?	i
Cc1cc(NC(NC(=O)c2ccco2)(C(F)(F)F)C(F)(F)F)no1	i	i	17442	i	i	i
CC(C)(C)n1nc2c(c1NC(=O)c1ccccc1F)CS(=O)C2 (stereo not given)	i	i	i	i	i	i
COC(=O)c1ccc(NC(=S)N2CCN(Cc3ccccc3)CC2)cc1	i	i	i	i	i	i
Cc1ccc(C)c(SCC(=O)OCC(=O)N2CC(C)OC(C)C2)c1 (stereo not given)	i	i	i	i	i	i
CSc1ccccc1-n1nnnc1SCc1ccccc1	i	i	23954	i	?	i
CCNC(=O)NC(=O)C(C)N1C(=O)NC(c2ccccc2)(c2ccccc2)C1=O (stereo not given)	i	55	i	i	i	i
Cc1ccc(-n2c(SCC(=O)Nc3ccc4c5c(cccc35)CC4)nc(O)cc2=O)cc1	i	i	i	i	i	i
COC(=O)C1CC(c2c(OC)cc(OC)cc2OC)=NO1 (stereo not given)	i	i	i	i	i	i
N#Cc1cc(C#N)c(N2CCN(c3ccccn3)CC2)nc1N	i	i	23218	i	i	i
CC(=O)c1c(C)[nH]c(C(=O)OCC(=O)NCc2ccc3c(c2)OCO3)c1C	i	nt	i	i	i	i
CCCCCCNC(=O)CCNC(=O)c1cc(OC)c(OC)c(OC)c1	i	i	22280	i	i	i
CC(=O)Nc1sc2c(c1CN1CCN(c3ccccn3)CC1)CCCC2	i	i	22350	i	i	i
Cc1cccc(-c2c3c(=O)n(C)c(=O)n(C)c3cn2-c2ccc(O)cc2)c1	i	nt	20937	i	i	i
COc1ccc(C(=O)Nc2cccc([N+](=O)[O-])c2)cc1Br	i	nt	i	i	i	i
CCn1c(=O)c2ccccc2n2c(SCC(=O)N3CCCc4ccccc43)nnc12	i	nt	24095	i	i	i
CC[n+]1c(C)sc2c3ccsc3ccc21	i	51	i	i	i	i
Cc1cc(C(=O)NC2CCCc3c2cnn3-c2cccc(C)c2C)no1 (stereo not given)	i	i	i	i	i	i
COc1nn(C(C)C(=O)N2N=C(C(F)F)CC2(O)C(F)F)cc1[N+](=O)[O-] (stereo not given)	i	i	20181	i	i	i
Cc1nn(CC(=O)N(C)C)c(=O)c2ccccc12	i	i	22253	i	i	i
COc1ccc(C(=O)OCC(=O)Nc2ccc(F)cc2F)cc1OC	i	i	i	i	i	i
COc1cccc(C(=O)N2CCN(Cc3cccc(F)c3)CC2)c1	i	i	23288	i	i	i
COc1ccc(CONS(=O)(=O)c2ccc(NC(C)=O)cc2)cc1Cl	i	i	20406	i	i	i
Cc1cc(NC(=O)CCC(=O)N(Cc2ccco2)C(C(=O)NC2CCCC2)c2ccccc2F)no1 (stereo not given)	i	i	i	i	i	i
SMILES	BoNT F protease	VHR inh abs	Bead autofluor	Anthrax LF inh2	BoNT-A LC inh2	MazF activator
COCCCNC(=S)NNC(=S)Nc1ccc(F)cc1F	i	i	21111	i	?	i
CC[C@]12c3[nH]c4cc(CCC(=O)N(C)C)ccc4c3CCN1C(=O)[C@@H](CC(=O)NCc1cccc(C(F)(F)F)c1)C[C@@H]2C(=O)N1CCN(C(=O)c2ccco2)CC1	i	nt	i	i	i	i
COc1ccccc1-c1nnc2n1N=C(C)CS2	i	i	i	i	i	i
COc1cccc(CNc2ccccn2)c1O	?	i	i	i	i	i
COc1cc(CN2C[C@@H](CO)O[C@@H](n3cnc4c(NCCN(C)C)ncnc43)C2)cc(OC)c1OC	i	nt	i	i	i	nt
CCCCn1c(NC(=O)c2ccccc2Cl)c(C#N)c2nc3ccccc3nc21	i	i	i	i	i	i
CCOC(=O)c1cn(CC)c2ccc(S(=O)(=O)N3CC(C)CC(C)C3)cc2c1=O (stereo not given)	i	i	16593	i	i	i
CN(c1ccccc1)S(=O)(=O)c1cccc(C(=O)OCC(=O)Nc2ccc3[nH]c(=O)[nH]c3c2)c1	i	nt	i	i	i	i

Screening results deposited in PubChem BioAssay by several laboratories.
